The values that follow come from the supplement of paper PMC10127200.

Structures are written as SMILES. Where a name gives a salt, the structure may show the parent alone.

The subject of the first assay is FB. As to the kind of experiment: Euclidean distance of Cell Painting phenotypic profile (signed KS, 77 features) to DMSO centroid (dimensionless distance); 5 or 10 uM (library dependent); higher = stronger phenotypic change vs DMSO (phenoactivity). As to conditions: 48 h. The method in brief: (§1)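 Stained cells were imaged confocally at 20X with 9 fields per well, after 48 h of exposure to library compounds at 10 or 5 uM (set by library; 0.1% DMSO final). The cells were five cancer lines and a healthy fibroblast line. From the images, Harmony extracted 77 features, each expressed as a signed Kolmogorov-Smirnov statistic relative to same-plate vehicle wells. Phenoactivity is measured as Euclidean distance to the median vehicle profile, using plate-position-corrected, correlation-weighted profiles averaged across replicates at the top dose.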
As for `CC/C(=C(/CC)c1ccc(O)cc1)c1ccc(O)cc1` [Diethylstilbestrol], the Euclidean distance came to 0.826.

As to `CO/N=C(\C(=O)N[C@@H]1C(=O)N2C(C(=O)O)=C(CSc3nc(=O)c(O)nn3C)CS[C@H]12)c1csc(N)n1` [Ceftriaxone Sodium Trihydrate], the Euclidean distance was determined as 0.836.

`CCN(CC)C(=O)/C(C#N)=C/c1cc(O)c(O)c([N+](=O)[O-])c1` [Entacapone] came in with an Euclidean distance of 1.1.

`C[C@H]1COc2c(C3(N)CC3)c(F)cc3c(=O)c(C(=O)O)cn1c23` [Pazufloxacin mesylate] returned an Euclidean distance of 0.993.

Take `O=C(O)c1ccccc1C(=O)Nc1ccc(S(=O)(=O)Nc2nccs2)cc1` [Phthalylsulfathiazole]: the Euclidean distance came to 1.11.

`OCCOc1ccc(/C(=C(/CCCl)c2ccccc2)c2ccccc2)cc1` [Ospemifene] had an Euclidean distance of 0.945.

`CN1C2CCCC1CC(NC(=O)c1nn(C)c3ccccc13)C2` (stereo unspecified) [Granisetron] returned an Euclidean distance of 1.23.

`CC1=Nc2ccc(Cl)cc2S(=O)(=O)N1` [Diazoxide] displayed an Euclidean distance of 1.21.

Molecule `Cn1cc(/C=C/C(=O)c2cccc(F)c2)cc1/C=C/C(=O)NO` yielded an Euclidean distance of 1.27.

Consider `CCCc1nc(C)c2c(=O)nc(-c3cc(S(=O)(=O)N4CCN(CC)CC4)ccc3OCC)[nH]n12` [Vardenafil HCl Trihydrate], for which the Euclidean distance was determined as 1.02.

Molecule `COc1ccc(S(=O)(=O)N(C(C)=O)c2ccccc2/C=C/c2cc[n+]([O-])cc2)cc1` displayed an Euclidean distance of 2.75.

In turn, `O=C(CCCCCCNC(=O)c1cnc(N(c2ccccc2)c2ccccc2Cl)nc1)NO` [Citarinostat (ACY-241)] came in with an Euclidean distance of 3.07.

As to `CC[C@@H](Nc1c(Nc2cccc(C(=O)N(C)C)c2O)c(=O)c1=O)c1ccc(C)o1`, the Euclidean distance turned out to be 0.605.

`CC(C)[C@H](C(=O)Nc1ccc(C(=O)NO)cc1)c1ccccc1`: the Euclidean distance turned out to be 4.34.

Molecule `Nc1cccc2c1C(=O)N(C1CCC(=O)NC1=O)C2=O` (stereo unspecified) [Pomalidomide] displayed an Euclidean distance of 1.06.

Turning to `Nc1nc(N)c2nc(-c3cccc(O)c3)cnc2n1`, the Euclidean distance was 2.43.

Consider `CC(=O)OCC1=C(C(=O)O)N2C(=O)[C@@H](NC(=O)Cc3cccs3)[C@H]2SC1` [Cephalothin], for which the Euclidean distance turned out to be 1.24.

`COc1ccc(-c2ccc3c(N4CCOCC4)nc(N4C[C@@H](C)O[C@@H](C)C4)nc3n2)cc1CO` displayed an Euclidean distance of 3.61.

Turning to `OC(CCCN1CCCCC1)(c1ccccc1)c1ccccc1` [Diphenidol HCl], the Euclidean distance was 0.867.

In turn, `C[C@H]1COc2c(N3CCN(C)CC3)c(F)cc3c(=O)c(C(=O)O)cn1c23` [Levofloxacin hydrate] had an Euclidean distance of 1.25.

Molecule `CC1=C(C(=O)OC(C)C)C(c2cccc([N+](=O)[O-])c2)C(C(=O)OC2CN(C(c3ccccc3)c3ccccc3)C2)=C(N)N1` (stereo unspecified) [Azelnidipine] registered an Euclidean distance of 1.17.

In the case of `C=C1/C(=C\C=C2/CCC[C@]3(C)[C@@H]([C@H](C)CCCC(C)(C)O)CC[C@@H]23)C[C@@H](O)C[C@@H]1O` [Calcitriol], the Euclidean distance is 2.23.

`O=C(O)/C=C/c1ccc(O)c(O)c1` [Caffeic Acid] had an Euclidean distance of 0.961.

The molecule `CC[C@H]1[C@@H](O)[C@@H]2[C@H](CC[C@]3(C)[C@@H]([C@H](C)CCC(=O)O)CC[C@@H]23)[C@@]2(C)CC[C@@H](O)C[C@@H]12` [Obeticholic Acid] had an Euclidean distance of 0.944.

On to `CCCN1CCCC[C@H]1C(=O)Nc1c(C)cccc1C` [Ropivacaine], for which the Euclidean distance was determined as 1.93.

For `CCN(CC)CCOC(=O)C1(C2CCCCC2)CCCCC1` [Dicyclomine HCl], the Euclidean distance was 1.16.

Consider `O=C(O)Cc1ccccc1Nc1c(Cl)cccc1Cl` [Diclofenac acid], for which the Euclidean distance was found to be 0.749.

As for `CCCOC(C(=O)OC1CCN(C)CC1)(c1ccccc1)c1ccccc1` [Propiverine hydrochloride], the Euclidean distance amounted to 1.33.

In turn, `O=C(Nc1ccccc1)Nc1ccc(-c2ccc(C(=O)[C@@H]3CCC[C@H]3C(=O)O)cc2)cc1` returned an Euclidean distance of 1.29.

Molecule `CC(=O)c1cc([N+](=O)[O-])c(Sc2ccc(F)cc2F)s1` had an Euclidean distance of 0.781.

`Cc1ccc(Cl)cc1N(CC(=O)Nc1c(F)cccc1F)S(C)(=O)=O` had an Euclidean distance of 0.614.

Another assay has as its system HEPG2. The description is as above. As to conditions: 48 h. In short, it runs like this: as §1
For the molecule `CNC1CCCN(c2c(F)cc3c(=O)c(C(=O)O)cn(C4CC4)c3c2OC)C1` (stereo unspecified) [Balofloxacin Dihydrate], the Euclidean distance was 1.13.

Turning to `OCCN1CCN(CCCN2c3ccccc3Sc3ccc(C(F)(F)F)cc32)CC1` [Fluphenazine dihydrochloride], the Euclidean distance came to 2.66.

On to `O=C(O)CCCCC(CCSCc1ccccc1)SCc1ccccc1` (stereo unspecified), for which the Euclidean distance is 0.938.

Molecule `CCOC(=O)Nc1ccc(NCc2ccc(F)cc2)nc1N` [Flupirtine maleate] returned an Euclidean distance of 0.854.

With `N=C(N)NC(=N)N1CCOCC1` [Moroxydine HCl], the Euclidean distance amounted to 0.422.

Consider `O=C(Nc1c(Cl)cncc1Cl)c1ccc(OC(F)F)c(OCC2CC2)c1` [Roflumilast], for which the Euclidean distance was 0.815.

On to `C[N+](C)(C)NCCC(=O)[O-]` [Mildronate], for which the Euclidean distance is 0.54.

The molecule `CCN(CC)Cc1ccc2cc(COC(=O)Nc3ccc(C(=O)NO)cc3)ccc2c1` [Givinostat (ITF2357)] returned an Euclidean distance of 4.2.

In turn, `CCN(CC)CCCC(C)Nc1c2ccc(Cl)cc2nc2ccc(OC)cc12` (stereo unspecified) [Quinacrine Dihydrochloride Dihydrate] came in with an Euclidean distance of 4.78.

Turning to `CC/C(=C(/CC)c1ccc(O)cc1)c1ccc(O)cc1` [Diethylstilbestrol], the Euclidean distance is 0.721.

For the molecule `CO/N=C(\C(=O)N[C@@H]1C(=O)N2C(C(=O)O)=C(CSc3nc(=O)c(O)nn3C)CS[C@H]12)c1csc(N)n1` [Ceftriaxone Sodium Trihydrate], the Euclidean distance turned out to be 0.792.

Molecule `CCN(CC)C(=O)/C(C#N)=C/c1cc(O)c(O)c([N+](=O)[O-])c1` [Entacapone] registered an Euclidean distance of 0.422.

The molecule `C[C@H]1COc2c(C3(N)CC3)c(F)cc3c(=O)c(C(=O)O)cn1c23` [Pazufloxacin mesylate] gave an Euclidean distance of 1.28.

The molecule `O=C(O)c1ccccc1C(=O)Nc1ccc(S(=O)(=O)Nc2nccs2)cc1` [Phthalylsulfathiazole] returned an Euclidean distance of 0.685.

As for `OCCOc1ccc(/C(=C(/CCCl)c2ccccc2)c2ccccc2)cc1` [Ospemifene], the Euclidean distance worked out at 1.26.

Take `CN1C2CCCC1CC(NC(=O)c1nn(C)c3ccccc13)C2` (stereo unspecified) [Granisetron]: the Euclidean distance was 1.

Consider `CC1=Nc2ccc(Cl)cc2S(=O)(=O)N1` [Diazoxide], for which the Euclidean distance is 1.01.

As to `Cn1cc(/C=C/C(=O)c2cccc(F)c2)cc1/C=C/C(=O)NO`, the Euclidean distance was 0.359.

`CCCc1nc(C)c2c(=O)nc(-c3cc(S(=O)(=O)N4CCN(CC)CC4)ccc3OCC)[nH]n12` [Vardenafil HCl Trihydrate] came in with an Euclidean distance of 0.77.

For `COc1ccc(S(=O)(=O)N(C(C)=O)c2ccccc2/C=C/c2cc[n+]([O-])cc2)cc1`, the Euclidean distance turned out to be 3.08.

`O=C(CCCCCCNC(=O)c1cnc(N(c2ccccc2)c2ccccc2Cl)nc1)NO` [Citarinostat (ACY-241)]: the Euclidean distance was determined as 2.52.

As for `CC[C@@H](Nc1c(Nc2cccc(C(=O)N(C)C)c2O)c(=O)c1=O)c1ccc(C)o1`, the Euclidean distance amounted to 0.633.

`CC(C)[C@H](C(=O)Nc1ccc(C(=O)NO)cc1)c1ccccc1` had an Euclidean distance of 4.16.

For `Nc1cccc2c1C(=O)N(C1CCC(=O)NC1=O)C2=O` (stereo unspecified) [Pomalidomide], the Euclidean distance turned out to be 0.312.

Molecule `Nc1nc(N)c2nc(-c3cccc(O)c3)cnc2n1` registered an Euclidean distance of 0.858.

`CC(=O)OCC1=C(C(=O)O)N2C(=O)[C@@H](NC(=O)Cc3cccs3)[C@H]2SC1` [Cephalothin] showed an Euclidean distance of 1.28.

In the case of `COc1ccc(-c2ccc3c(N4CCOCC4)nc(N4C[C@@H](C)O[C@@H](C)C4)nc3n2)cc1CO`, the Euclidean distance was 2.

As to `OC(CCCN1CCCCC1)(c1ccccc1)c1ccccc1` [Diphenidol HCl], the Euclidean distance amounted to 0.89.

In the case of `C[C@H]1COc2c(N3CCN(C)CC3)c(F)cc3c(=O)c(C(=O)O)cn1c23` [Levofloxacin hydrate], the Euclidean distance was found to be 0.54.

`CC1=C(C(=O)OC(C)C)C(c2cccc([N+](=O)[O-])c2)C(C(=O)OC2CN(C(c3ccccc3)c3ccccc3)C2)=C(N)N1` (stereo unspecified) [Azelnidipine] yielded an Euclidean distance of 1.44.

The molecule `C=C1/C(=C\C=C2/CCC[C@]3(C)[C@@H]([C@H](C)CCCC(C)(C)O)CC[C@@H]23)C[C@@H](O)C[C@@H]1O` [Calcitriol] showed an Euclidean distance of 0.859.

For `O=C(O)/C=C/c1ccc(O)c(O)c1` [Caffeic Acid], the Euclidean distance worked out at 0.639.

Molecule `CC[C@H]1[C@@H](O)[C@@H]2[C@H](CC[C@]3(C)[C@@H]([C@H](C)CCC(=O)O)CC[C@@H]23)[C@@]2(C)CC[C@@H](O)C[C@@H]12` [Obeticholic Acid] returned an Euclidean distance of 0.851.

The molecule `CCCN1CCCC[C@H]1C(=O)Nc1c(C)cccc1C` [Ropivacaine] showed an Euclidean distance of 1.18.

`CCN(CC)CCOC(=O)C1(C2CCCCC2)CCCCC1` [Dicyclomine HCl] gave an Euclidean distance of 1.04.

`O=C(O)Cc1ccccc1Nc1c(Cl)cccc1Cl` [Diclofenac acid] came in with an Euclidean distance of 0.668.

`CCCOC(C(=O)OC1CCN(C)CC1)(c1ccccc1)c1ccccc1` [Propiverine hydrochloride] registered an Euclidean distance of 1.39.

Consider `O=C(Nc1ccccc1)Nc1ccc(-c2ccc(C(=O)[C@@H]3CCC[C@H]3C(=O)O)cc2)cc1`, for which the Euclidean distance worked out at 1.92.

Consider `CC(=O)c1cc([N+](=O)[O-])c(Sc2ccc(F)cc2F)s1`, for which the Euclidean distance worked out at 2.06.

The molecule `Cc1ccc(Cl)cc1N(CC(=O)Nc1c(F)cccc1F)S(C)(=O)=O` showed an Euclidean distance of 0.565.
